Test [1] is described as follows: qHTS assay to identify aromatase inhibitors - cell viability counter screen (AID 743084).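 Further: cells stimulated with testosterone during compound exposure; nearly all actives have a fitted effect of over 55% in size.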 For orientation: Quantitative high-throughput screening tests each substance at several concentrations.
Test [2] concerns the target Aryl hydrocarbon receptor (Homo sapiens) (UniProt P35869). In words: qHTS assay to identify small molecule that activate the aryl hydrocarbon receptor (AhR) signaling pathway (AID 743085). Further: nearly all actives have a fitted effect of over 15% in size. Further: potency means the concentration at half of the fitted maximal effect.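 On activation: HG2L7.5c1 human HepG2 liver cells with stably integrated DRE-driven firefly reporter; series mostly up to about 70 µM.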 Summed up:
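Luminescence (ONE-Glo) from a dioxin-responsive-element luciferase reporter in HG2L7.5c1 HepG2 cells after 24 hr compound exposure at 37C; viability measured by CellTiter-Fluor fluorescence beforehand.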

Test [3] in a line: qHTS assay to identify small molecule that activate the aryl hydrocarbon receptor (AhR) signaling pathway - cell viability counter screen (AID 743086).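 Further: HepG2 liver cells carrying the AhR DRE luciferase reporter; series mostly up to about 70 µM; nearly all actives have a fitted effect of over 45% in size.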 The gist of the method: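 HepG2-AhR-luc (HG2L7.5c1) cells, 4000/well, were preincubated 5 h at 37C, exposed to compound in qHTS format for 24 hr at 37C, then given CellTiter-Fluor for 30 min; viability was read as fluorescence in the reporter wells.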

Test [4] concerns the target Peroxisome proliferator-activated receptor gamma (Homo sapiens) (UniProt P37231). The test can be described thus: qHTS assay to identify small molecule agonists of the peroxisome proliferator-activated receptor gamma (PPARg) signaling pathway (AID 743094; active means well fitted activation curve with a large enough effect in the signal ratio in the repeat runs, not every such curve was filed as active; the % refers to the signal ratio). The gist of the method:
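Following 5 h plating at 37C, PPARg-bla HEK293H cells receive compound or DMSO for 17 h; fluorescence intensity is recorded after LiveBLAzer B/G loading for 1 h at room temperature.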

The target is the same in test [5]. The test can be described thus: qHTS assay to identify small molecule antagonists of the peroxisome proliferator-activated receptor gamma (PPARg) signaling pathway (AID 743191; calls by dose curve; further: series mostly up to about 63 µM; nearly all actives have a fitted effect of over 30% in size). Summed up:
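GeneBLAzer PPARg UAS-bla HEK293H cells carrying a UAS-driven beta-lactamase reporter were plated at 3000 cells/well, preincubated 5 h at 37C, then given compound for 17 h at 37C; LiveBLAzer B/G FRET substrate was read after 1 h at room temperature.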

Test [6] can be described thus: qHTS assay to identify small molecule antagonists of the peroxisome proliferator-activated receptor gamma (PPARg) signaling pathway - cell viability counter screen (AID 743194). Further: nearly all actives have a fitted effect of over 55% in size. The settings on record: Potency: co-treated with 50 nM rosiglitazone. Summed up:
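PPARg-UAS-bla HEK293H cells were plated, rested 5 h at 37 C, then treated with compounds plus rosiglitazone (50 nM final) for 17 h at 37 C; viability was then read by CellTiter-Glo luminescence after 30 min at room temperature.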

Test [7] is described as follows: qHTS assay for small molecule agonists of the antioxidant response element (ARE) signaling pathway - cell viability counter screen (AID 743203; calls by dose curve; further: nearly all actives have a fitted effect of over 55% in size). The gist of the method: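 Compounds in DMSO were pinned onto ARE-bla HepG2 cells plated 5 hrs earlier at 2,000 cells/well. Sixteen hours later at 37C/5% CO2, CellTiter-Glo was added and luminescence measured after 30 min at room temperature.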

The nature of test [8]: qHTS assay for small molecule activators of the heat shock response signaling pathway - cell viability counter screen (AID 743209). Further: nearly all actives have a fitted effect of over 50% in size. The gist of the method: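 Counter screen for cytotoxicity in HeLa HSE-bla reporter cells. Treatment was 5 h at 37 C; viability was detected by luminescent ATP assay (CellTiter-Glo) in the same wells as the beta-lactamase read.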
Test [9] is described as follows: qHTS assay for small molecule activators of the heat shock response signaling pathway (AID 743210; active means well fitted activation curve with a large enough effect in the signal ratio in the repeat runs, with a control signal flat, not every such curve was filed as active; the % refers to the signal ratio; further: series mostly up to about 63 µM). Summed up: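 HSE-bla HeLa cells (beta-lactamase reporter under heat shock response elements) were exposed to compounds for 5 h at 37 C, then loaded with LiveBLAzer B/G FRET substrate for 2.5 h at room temperature before fluorescence reading.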
A short description of test [10]: qHTS assay to identify small molecule agonists of the peroxisome proliferator-activated receptor delta (PPARd) signaling pathway - cell viability counter screen (AID 743211). Further: nearly all actives have a fitted effect of over 55% in size. The gist of the method: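 Viability was measured as CellTiter-Glo luminescence (30 min, room temperature) in the same wells as the beta-lactamase readout. GeneBLAzer PPARd UAS-bla HEK293H cells received compound after 5 h plating and were incubated 17 h at 37 C.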

Test [11] has as its target Peroxisome proliferator-activated receptor delta (Homo sapiens) (UniProt Q03181). In words: qHTS assay to identify small molecule agonists of the peroxisome proliferator-activated receptor delta (PPARd) signaling pathway (AID 743212; calls by dose curve). Summed up: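 GeneBLAzer PPARd UAS-bla HEK293H cells (beta-lactamase reporter under UAS control), plated and rested 5 h at 37 C, then exposed to compounds in DMSO at 37 C; LiveBLAzer B/G FRET substrate added, 2 h room temperature, fluorescence read.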

Test [12] is described as follows: qHTS assay to identify small molecule antagonists of the peroxisome proliferator-activated receptor delta (PPARd) signaling pathway - cell viability counter screen (AID 743213). Further: nearly all actives have a fitted effect of over 50% in size. The gist of the method: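 Agonist-stimulated (L165041, 300 nM final) HEK293H PPARd UAS-bla cells are exposed to compounds for 17 h at 37 C, and ATP-based luminescence (CellTiter-Glo) from the same wells reports cytotoxicity.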

The target in test [13] is Peroxisome proliferator-activated receptor delta (Homo sapiens) (UniProt Q03181). The test can be described thus: qHTS assay to identify small molecule antagonists of the peroxisome proliferator-activated receptor delta (PPARd) signaling pathway (AID 743215; active means well fitted inhibition curve with a large enough effect in the signal ratio in the repeat runs, not every such curve was filed as active; the % refers to the signal ratio; further: series mostly up to about 62 µM). Summed up:
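With L165041 present at 300 nM final, compounds were incubated 17 h at 37 C on PPARd UAS-bla HEK293H cells. A FRET-based beta-lactamase substrate was then applied for 2 h at room temperature and fluorescence intensity recorded.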

The nature of test [14]: qHTS assay to identify small molecule agonists of the farnesoid-X-receptor (FXR) signaling pathway - cell viability counter screen (AID 743218). Further: nearly all actives have a fitted effect of over 45% in size. The gist of the method: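 After 16 h at 37 C with test compounds, FXR-bla HEK 293T cells were given LiveBLAzer B/G substrate for 2 h at RT and then CellTiter-Glo; luminescence was taken after 30 min.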
Test [15] can be described thus: qHTS assay to identify small molecule antagonists of the farnesoid-X-receptor (FXR) signaling pathway - cell viability counter screen (AID 743221; active means well fitted cell-killing curve with a large enough effect in the repeat runs, not every such curve was filed as active; further: nearly all actives have a fitted effect of over 50% in size). Summed up:
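Cytotoxicity counter screen run in the FXR-bla reporter wells: HEK 293T cells exposed to compound with 50 uM (final) chenodeoxycholic acid for 16 h, 37 C, then viability measured by CellTiter-Glo luminescence after 30 min, room temperature.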

The target in test [16] is Vitamin D3 receptor (Homo sapiens) (UniProt P11473). In words: qHTS assay to identify small molecule agonists of the vitamin D receptor (VDR) signaling pathway (AID 743222; calls by dose curve). Summed up:
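VDR-bla cells were seeded, left 4 h, treated with compounds in DMSO for 16 h, incubated 2 h at RT with B/G FRET substrate, and read for fluorescence.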

The target is the same in test [17]. The test can be described thus: qHTS assay to identify small molecule antagonists of the vitamin D receptor (VDR) signaling pathway (AID 743223; active means well fitted inhibition curve with a large enough effect in the signal ratio in the repeat runs, not every such curve was filed as active; the % refers to the signal ratio). The gist of the method: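 Antagonist mode: compound added to VDR-bla cells alongside agonist 1alpha,25-dihydroxyvitamin D3 (3 nM final), incubation 16 h at 37C. Read-out is LiveBLAzer FRET fluorescence, 2 h at room temperature.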

Test [18] has as its target Bile acid receptor (Homo sapiens) (UniProt Q96RI1). In words: qHTS assay to identify small molecule antagonists of the farnesoid-X-receptor (FXR) signaling pathway (AID 743217; active means well fitted inhibition curve with a large enough effect in the signal ratio in the repeat runs, not every such curve was filed as active; the % refers to the signal ratio). Summed up: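 In this cell-based antagonist screen, inhibition of CDCA-driven (50 uM final) UAS-beta-lactamase expression in HEK 293T cells was measured by FRET fluorescence following 16 h compound exposure at 37 °C.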

Test [19] shares this target. In words: qHTS assay to identify small molecule agonists of the farnesoid-X-receptor (FXR) signaling pathway (AID 743220; active means well fitted activation curve with a large enough effect in the signal ratio in the repeat runs, not every such curve was filed as active; the % refers to the signal ratio). Summed up: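 Beta-lactamase reporter under UAS control in GeneBLAzer FXR HEK 293T cells (5000/well) measured with LiveBLAzer FRET substrate after 2 h at room temperature. Compound exposure lasted 16 h at 37C.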
A short description of test [20]: qHTS assay for small molecule agonists of the antioxidant response element (ARE) signaling pathway (AID 743202; active means well fitted activation curve with a large enough effect in the signal ratio in the repeat runs, not every such curve was filed as active; the % refers to the signal ratio). Summed up: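 Read-out: LiveBLAzer B/G FRET substrate fluorescence after 2 h at room temperature, following 16 h compound treatment at 37 C of HepG2 cells carrying an ARE-driven beta-lactamase reporter.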

Results filed as inconclusive are left out. The source made the active and inactive calls. Unless noted, the call rests on the fitted dose curve; in most records, active means well fitted curve in the direction sought with a large enough effect in the repeat runs; inconclusive means weak or mixed curves; inactive means no such curve, though single readings can be large; an effect the other way counts as inactive or inconclusive.

Sequence of Bile acid receptor (Homo sapiens) (Q96RI1 whole entry, looked up): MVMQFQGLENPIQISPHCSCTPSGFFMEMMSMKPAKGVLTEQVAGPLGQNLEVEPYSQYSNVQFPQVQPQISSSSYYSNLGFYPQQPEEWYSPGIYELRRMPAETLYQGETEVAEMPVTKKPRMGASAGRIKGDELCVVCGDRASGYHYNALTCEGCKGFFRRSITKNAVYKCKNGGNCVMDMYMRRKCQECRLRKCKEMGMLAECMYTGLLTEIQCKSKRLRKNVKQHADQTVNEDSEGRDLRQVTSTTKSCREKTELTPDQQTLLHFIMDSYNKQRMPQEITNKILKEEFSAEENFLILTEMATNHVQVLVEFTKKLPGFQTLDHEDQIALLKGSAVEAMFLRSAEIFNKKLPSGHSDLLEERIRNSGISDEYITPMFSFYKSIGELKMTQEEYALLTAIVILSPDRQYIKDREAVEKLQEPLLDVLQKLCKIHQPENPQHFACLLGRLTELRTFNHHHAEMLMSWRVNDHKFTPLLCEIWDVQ
Sequence of Vitamin D3 receptor (Homo sapiens) (P11473 whole entry, looked up): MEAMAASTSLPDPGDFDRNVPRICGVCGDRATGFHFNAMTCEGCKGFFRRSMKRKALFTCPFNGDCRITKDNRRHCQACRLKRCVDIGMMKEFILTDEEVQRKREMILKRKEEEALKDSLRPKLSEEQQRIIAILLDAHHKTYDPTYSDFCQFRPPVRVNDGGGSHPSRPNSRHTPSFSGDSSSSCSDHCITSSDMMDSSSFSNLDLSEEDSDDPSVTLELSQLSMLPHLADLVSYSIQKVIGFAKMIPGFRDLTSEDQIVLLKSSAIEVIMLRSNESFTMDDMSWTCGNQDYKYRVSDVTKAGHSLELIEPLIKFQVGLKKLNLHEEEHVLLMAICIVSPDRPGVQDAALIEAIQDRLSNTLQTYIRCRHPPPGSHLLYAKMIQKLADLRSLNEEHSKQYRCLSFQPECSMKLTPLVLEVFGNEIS
Sequence of Peroxisome proliferator-activated receptor gamma (Homo sapiens) (P37231 whole entry, looked up): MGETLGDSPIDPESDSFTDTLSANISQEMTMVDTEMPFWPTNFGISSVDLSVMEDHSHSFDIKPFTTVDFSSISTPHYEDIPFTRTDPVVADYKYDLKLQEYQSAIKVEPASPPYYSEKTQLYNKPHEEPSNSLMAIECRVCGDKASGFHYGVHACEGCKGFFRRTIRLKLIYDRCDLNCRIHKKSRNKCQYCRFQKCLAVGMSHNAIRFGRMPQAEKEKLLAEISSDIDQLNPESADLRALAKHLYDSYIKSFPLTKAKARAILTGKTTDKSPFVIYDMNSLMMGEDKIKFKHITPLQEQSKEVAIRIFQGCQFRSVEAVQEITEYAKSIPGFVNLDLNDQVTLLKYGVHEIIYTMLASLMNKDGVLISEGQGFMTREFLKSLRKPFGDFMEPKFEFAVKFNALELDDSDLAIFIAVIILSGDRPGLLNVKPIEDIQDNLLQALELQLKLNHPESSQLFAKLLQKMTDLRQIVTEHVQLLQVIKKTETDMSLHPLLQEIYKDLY
Sequence of Peroxisome proliferator-activated receptor delta (Homo sapiens) (Q03181 whole entry, looked up): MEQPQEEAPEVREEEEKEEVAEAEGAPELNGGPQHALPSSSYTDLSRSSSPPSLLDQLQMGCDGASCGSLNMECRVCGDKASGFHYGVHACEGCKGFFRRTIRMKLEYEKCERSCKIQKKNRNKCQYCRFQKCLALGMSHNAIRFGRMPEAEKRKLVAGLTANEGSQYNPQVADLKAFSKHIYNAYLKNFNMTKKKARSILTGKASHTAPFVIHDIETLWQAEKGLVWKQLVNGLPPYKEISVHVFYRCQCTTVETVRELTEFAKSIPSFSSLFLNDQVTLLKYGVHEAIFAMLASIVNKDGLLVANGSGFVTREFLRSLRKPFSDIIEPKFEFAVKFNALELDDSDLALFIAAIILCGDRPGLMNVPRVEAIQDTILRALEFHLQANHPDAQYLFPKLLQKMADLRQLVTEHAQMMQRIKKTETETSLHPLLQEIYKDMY
Sequence of Aryl hydrocarbon receptor (Homo sapiens) (P35869 whole entry, looked up): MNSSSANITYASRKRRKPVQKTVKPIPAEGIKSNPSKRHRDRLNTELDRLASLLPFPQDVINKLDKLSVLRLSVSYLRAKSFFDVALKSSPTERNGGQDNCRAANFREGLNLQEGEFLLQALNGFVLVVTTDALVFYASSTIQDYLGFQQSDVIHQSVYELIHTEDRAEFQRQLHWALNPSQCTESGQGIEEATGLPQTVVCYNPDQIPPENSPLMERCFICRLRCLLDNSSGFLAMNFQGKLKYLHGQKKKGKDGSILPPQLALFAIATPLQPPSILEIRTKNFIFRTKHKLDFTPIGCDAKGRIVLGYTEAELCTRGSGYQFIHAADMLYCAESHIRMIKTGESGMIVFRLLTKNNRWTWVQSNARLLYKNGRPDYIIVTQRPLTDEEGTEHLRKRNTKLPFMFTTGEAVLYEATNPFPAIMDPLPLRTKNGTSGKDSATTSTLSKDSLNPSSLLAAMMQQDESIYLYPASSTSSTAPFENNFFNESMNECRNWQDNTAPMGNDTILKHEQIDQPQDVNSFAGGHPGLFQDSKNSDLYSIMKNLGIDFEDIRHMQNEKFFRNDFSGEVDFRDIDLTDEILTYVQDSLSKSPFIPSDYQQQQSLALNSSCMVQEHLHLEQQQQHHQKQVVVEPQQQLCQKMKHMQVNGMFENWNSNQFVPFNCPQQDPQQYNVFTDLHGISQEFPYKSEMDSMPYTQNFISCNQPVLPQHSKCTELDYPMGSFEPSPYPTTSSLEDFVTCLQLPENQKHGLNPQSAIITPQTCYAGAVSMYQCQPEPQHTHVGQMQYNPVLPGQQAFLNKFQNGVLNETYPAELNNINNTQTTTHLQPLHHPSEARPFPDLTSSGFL

`[O-][Cl+]O`: the Potency result in test [1], in test [2], in test [3], in [4], in test [5] and in [6] was “inactive” in each case. The Potency result in test [7], in test [8], in test [10], in test [12], in test [13] and in [14] was “inactive” each time. For the same compound, the Potency result in test [15] is “inactive”. The outcome in [9], in [11], in test [16] and in [17] was inactive.

As for `COc1nn(C(=O)NS(=O)(=O)c2ccccc2OC(F)(F)F)c(=O)n1C`, the Potency entry in test [1], in [2], in test [3], in test [4], in [5] and in test [6] was “inactive” each time. Also, the Potency result in test [7], in [8], in test [10], in [12], in [13] and in test [18] was “inactive” each time. In addition, the Potency result in [14] and in test [15] was “inactive” throughout. In addition, the compound was called inactive in test [9], in test [11], in [19], in [16] and in [17].

Take `CC(C)=CCOc1c2occc2cc2ccc(=O)oc12`: the Potency entry in [1], in test [3], in test [4], in [5], in test [6] and in test [7] was “inactive” each time. For the same compound, the Potency result in test [8], in [10], in test [12], in test [13], in test [18] and in [14] was “inactive” in each case. The Potency result in [15] was “inactive”. In addition, the Potency in [2] is 3.76 µM (active). For the same compound, the compound was called inactive in test [9], in test [11], in test [19] and in [16].

For the compound `CCCCN=C=O`, the Potency entry in test [1], in test [2], in test [3], in test [4], in test [5] and in [7] was “inactive” in each case. The Potency result in test [8], in test [10], in [12], in test [13], in test [18] and in [14] was “inactive” throughout. Also, in [15], the Potency result was “inactive”. For the same compound, the compound was classed as inactive in test [9], in test [11], in test [19], in test [16] and in test [17].

As to `C=COC(C)=O`, the Potency entry in [1], in test [2], in test [3], in test [4], in [5] and in test [6] was “inactive” each time. Moreover, the Potency result in test [20], in [7], in test [8], in [10], in test [12] and in test [15] was “inactive” each time. For the same compound, the compound was called inactive in test [9] and in [16].

As for `CCOS(C)(=O)=O`, the Potency result in test [1], in [2], in [3], in test [4], in test [5] and in [6] was “inactive” in each case. Also, the Potency entry in [7], in [8], in test [10], in test [12], in test [13] and in [18] was “inactive” in each case. In addition, the Potency entry in [15] was “inactive”. Moreover, the compound was classed as inactive in test [9], in test [11], in test [19], in test [16] and in test [17].

For the compound `CC(=O)NC1CCSC1=O` (stereo not drawn), the Potency result in test [1], in test [2], in test [3], in test [4], in test [5] and in test [7] was “inactive” in each case. Also, the Potency entry in test [8], in [10], in [12], in test [13], in test [14] and in test [15] was “inactive” each time. Moreover, the outcome in test [9], in test [11], in [16] and in test [17] was inactive.

As for `CCCN(CCCl)c1c([N+](=O)[O-])cc(C(F)(F)F)cc1[N+](=O)[O-]`, the Potency result in test [1], in test [2], in [3], in [4], in [5] and in [6] was “inactive” throughout. Also, the Potency entry in test [20], in test [7], in test [8], in test [10], in test [12] and in test [18] was “inactive” in each case. Also, the Potency entry in test [14] and in [15] was “inactive” each time. Moreover, the call in test [9], in [11], in test [19] and in test [16] was inactive.

The values are drawn from PubChem BioAssay (Tox21).
